Measurements as given in publication PMC5913336, “True equilibrium measurement of transcription factor-DNA binding affinities using automated polarization microscopy”.
pKd: −log10 of the molar value.

Each sequence was assayed against T1, Pan (Drosophila melanogaster, UniProt P91943 258-356) (assay: FP; 33 mM phosphate pH 7.0, 90 mM NaCl, 0.01% Tween 20, 0.1 mM DTT, 0.5% agarose; room temperature). Conditions: tags: N-GST (pGEX-6P-1, kept); dsDNA, one strand shown.
T1 sequence: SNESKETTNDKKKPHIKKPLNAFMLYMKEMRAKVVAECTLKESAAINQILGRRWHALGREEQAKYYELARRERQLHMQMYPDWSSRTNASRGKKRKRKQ

Sequence | binding signal | pKd
AGTCTATGATAAA | 8.1 Kd / Kd of best base at the position | –
AGACTTTGATAAA | 1.18 Kd / Kd of best base at the position | –
AGTCTTTGATATA | 1.14 Kd / Kd of best base at the position | –
AGTCTTTAATAAA | 4.58 Kd / Kd of best base at the position | –
AGTCTTTGATAAG | 3.01 Kd / Kd of best base at the position | –
AGTCTTTGACAAA | 4.34 Kd / Kd of best base at the position | –
CGTCTTTGATAAA | 2.92 Kd / Kd of best base at the position | –
AATCTTTGATAAA | 6.88 Kd / Kd of best base at the position | –
AGTCTTTGATAGA | 1.78 Kd / Kd of best base at the position | –
AGTGTTTGATAAA | 2.49 Kd / Kd of best base at the position | –
AGTATTTGATAAA | 5.89 Kd / Kd of best base at the position | –
AGTCTTTGATCAA | 2.02 Kd / Kd of best base at the position | –
AGTCGTTGATAAA | 9.13 Kd / Kd of best base at the position | –
AGCCTTTGATAAA | 2.89 Kd / Kd of best base at the position | –
AGTCTTGGATAAA | 5.87 Kd / Kd of best base at the position | –
AGTCTTTGATAAC | 4.04 Kd / Kd of best base at the position | –
AGTCTTTGCTAAA | 2.06 Kd / Kd of best base at the position | –
AGTCTTTGGTAAA | 1.21 Kd / Kd of best base at the position | –
AGTCATTGATAAA | 7.68 Kd / Kd of best base at the position | –

Sequence | binding signal | pKd
AGTTTTTGATAAA | 5.89 Kd / Kd of best base at the position | –
TGTCTTTGATAAA | 1.34 Kd / Kd of best base at the position | –
AGTCTTTGATGAA | 1.49 Kd / Kd of best base at the position | –
GGTCTTTGATAAA | 1.08 Kd / Kd of best base at the position | –
AGTCTTTCATAAA | 8.7 Kd / Kd of best base at the position | –
AGTCTTAGATAAA | 10.4 Kd / Kd of best base at the position | –
AGTCTTTTATAAA | 3.15 Kd / Kd of best base at the position | –
AGTCTTTGATAAA | – | ~7.14
AGTCTGTGATAAA | 7.87 Kd / Kd of best base at the position | –
AGGCTTTGATAAA | 4.74 Kd / Kd of best base at the position | –
AGTCTTTGATAAT | 1.35 Kd / Kd of best base at the position | –
AGTCTCTGATAAA | 9.73 Kd / Kd of best base at the position | –
AGTCTTTGAAAAA | 2.52 Kd / Kd of best base at the position | –
AGTCTTTGATTAA | 1.63 Kd / Kd of best base at the position | –
AGTCTTTGATACA | 2.07 Kd / Kd of best base at the position | –
ATTCTTTGATAAA | 1.9 Kd / Kd of best base at the position | –
AGTCCTTGATAAA | 5.41 Kd / Kd of best base at the position | –
AGTCTTTGAGAAA | 1.72 Kd / Kd of best base at the position | –
